Source: PubChem BioAssay (Tox21)
Inconclusive results are not listed. Values without a mark were called inactive. Activity calls are given as the source filed them. Calls follow the shape of the dose curve; as a rule, active = well fitted cell-killing curve with a large enough effect in the repeat runs; inconclusive = weak or mixed curves, or effect the other way; inactive = flat fitted curve, though single readings scatter.

Assay: cAMP Responsive Elements (CRE) small molecule antagonists, cell-based qHTS assay: qHTS cell viability counter screen (AID 2060913); also: nearly all actives have a fitted effect of over 40% in size
Conditions: CRE-bla HEK293T viability, CellTiter-Glo luminescence, 5 h; series mostly up to 92.4 µM; viability change, negative = cytotoxic: at the top concentration
Summary of the method: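 HEK293T CRE-bla, 2,000 cells/well, 18 h preincubation; cpd in DMSO + NKH477 0.25 uM final, 3 h 37 C/5% CO2; LiveBLAzer 2 h RT, then CellTiter-Glo 30 min RT, luminescence.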
% is scaled to controls: 0 for no effect and ±100 for the full control effect; potency is read from the fitted curve at half-maximal effect.

Compound | viability change, negative = cytotoxic | Potency
CC[N+](CC)(CC)CCOc1ccc(/C=C/c2ccccc2)cc1 | -9.73% [at 42.5 µM] | 
C[C@H]1O[C@@H](O[C@H]2[C@@H](O)C[C@H](O[C@H]3[C@@H](O)C[C@H](O[C@H]4CC[C@@]5(C)[C@H](CC[C@@H]6[C@@H]5C[C@@H](O)[C@]5(C)[C@@H](C7=CC(=O)OC7)CC[C@]65O)C4)O[C@@H]3C)O[C@@H]2C)C[C@H](O)[C@@H]1O |  | 63.2 nM (active)
Cc1c[nH]c2ccccc12 | -1.53% [at 42.5 µM] | 
CN(C)CCCNCCCN | -7.43% | 
Cc1cc(NC(=O)C(=O)O)cc(C)c1Oc1ccc(O)c2c1CCC2 | 2.01% | 
CCC(C)CCCC(C)(C)O (stereo not given) | -0.14% | 
c1cc2ccc3ccc4ccc5cccc6c(c1)c2c3c4c56 | 18.5% [at 3.27 µM] | 
O |  | inactive
Nc1c(Br)cc([N+](=O)[O-])cc1Br | -14.6% | 
C=CCSCC1Nc2cc(Cl)c(S(N)(=O)=O)cc2S(=O)(=O)N1 (stereo not given) | 3.62% [at 42.5 µM] | 
CCOC(=O)[C@@H](C)Oc1ccc(Oc2nc3ccc(Cl)cc3o2)cc1 | -4.13% | 
O=S(c1cc(Cl)cc(Cl)c1O)c1cc(Cl)cc(Cl)c1O | 1.02% [at 42.5 µM] | 
CCCCCCCCCCCCCC=O | -4.53% [at 8.39 µM] | 
O=C(Nc1cccc([N+](=O)[O-])c1)c1cc2ccccc2cc1O | -22.5% | 
Cc1cn([C@@H]2O[C@H](CO)[C@@H](O)[C@@H]2F)c(=O)[nH]c1=O | -1.86% [at 42.5 µM] | 
O=C(O)c1ccc2cc(O)ccc2c1 | 0.0439% | 
OCC(O)CN1CCN(c2ccccc2)CC1 (stereo not given) | 0.444% [at 42.5 µM] | 
CCOc1cc([N+](=O)[O-])c(OCC)cc1N1CCOCC1 | 0.264% | 
Nc1ccccc1S(=O)(=O)c1ccccc1 | -0.102% | 
Cc1ccco1 | 1.1% | 

Compound | viability change, negative = cytotoxic | Potency
CC(=O)CCC(=O)O |  | inactive
Cc1[nH]cnc1CN1CCc2c(c3ccccc3n2C)C1=O | 11.2% [at 42.5 µM] | 
CCOCCOCCOCC | 0.871% | 
Cc1oc(=O)oc1COC(=O)[C@@H]1N2C(=O)[C@@H](NC(=O)[C@H](N)c3ccccc3)[C@H]2SC1(C)C | -0.337% [at 42.5 µM] | 
OCc1c[nH]c2ccccc12 | 6.95% | 
COc1cc(Cl)ccc1Oc1ccc(Cl)cc1Cl | -16.5% | 
CCCc1nc(C)c2c(=O)[nH]c(-c3cc(S(=O)(=O)N4CCN(CC)CC4)ccc3OCC)nn12 | 5.12% [at 42.5 µM] | 
CCCC(=O)OCC(COC(=O)CCC)OC(=O)CCC | 1% | 
O=S(=O)(O)c1ccc(Cl)cc1 | -1.39% | 
CCCCCCCCCOC(=O)c1ccc(O)cc1 |  | 47900 nM (active)
N[C@@H](Cc1ccc(O)cc1)C(=O)O | -0.963% [at 8.39 µM] | 
COc1cc2[nH]c(=O)[nH]c(=O)c2cc1OC | -0.947% [at 42.5 µM] | 
CC(C)CCCCCOC(=O)CCCCC(=O)OCCCCCC(C)C | 3.77% | 
[O-][n+]1ccccc1SSc1cccc[n+]1[O-] |  | 461 nM (active)
CCOC(=O)C(C)(C)C | 2.92% | 
CC1(C)CC(N)CC(C)(CN)C1 (stereo not given) |  | inactive
C=CCOCC(CC)(CO)COCC=C | 0.0609% | 
CC(CC1c2ccccc2CCc2ccccc21)CN(C)C (stereo not given) | -0.565% [at 42.5 µM] | 
Cc1cc(=O)oc2cc(N(C)C)ccc12 | 0.1% | 
C[C@@H](CN1CC(=O)NC(=O)C1)N1CC(=O)NC(=O)C1 | 3.58% [at 42.5 µM] | 
